Assay: probe aDKK1 binding to arrayed compounds – biochemical, biotinylated probe, 635/667 nm fluorescence, primary screen (AID 1099);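 further: score merges 667nm spot fluorescence with signal to noise across triplicate slides; reference of the scale not given here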
Conditions: small-molecule microarray, higher = more signal

SMILES | composite z-score
CC(=CC1CCCCC1)[C@@H](NC(=O)c1cccnc1)c1ccc(-c2ccccc2)cc1 | -0.0066
C=C(CCCC)/C(=C/C[C@H](OC(C)=O)c1ccccc1OCCO)c1cnc2ccccc2c1 | -0.278
O=C1OCCC=C[C@H]2OC34C=CCN(CCN5CCOCC5)C(=O)[C@H]3N(CCCCCO)C(=O)[C@@H]4C12 (some centres undefined) | -0.235
COC(=O)[C@@]1(Cc2ccc(F)cc2)[C@H]2c3cc(C(=O)N(C)C)n(Cc4cc(C)n(C)n4)c3C[C@H]2CN1C(=O)c1ccccc1 | 1.2
CCOc1ccc(N2C(=O)CSC2c2cccc([N+](=O)[O-])c2)cc1 (centres undefined) | -0.117
COc1cc(CO)cc(I)c1O[C@H]1C=C(C(=O)NCCO)C[C@@H](NC[C@@H]2CCCO2)[C@@H]1O | -0.349
CCCNC(=O)[C@@H]1c2ccccc2C(=O)N(Cc2ccccc2OC)[C@H]1c1ccc(CO)cc1 | 0.0051
COCCOC(=O)N1C(=O)[C@@]2(c3cc(C#CCCO)ccc31)[C@H](c1ccc(O)cc1)N1[C@H](c3ccccc3)[C@H](c3ccccc3)OC(=O)[C@H]1[C@@H]2C(=O)N1CCN(c2ncccn2)CC1 | -0.365

Assay: probe aCHRDL2 binding to arrayed compounds – biochemical, biotinylated probe, 635/667 nm fluorescence, primary screen (AID 1100)
Conditions: small-molecule microarray, higher = more signal

SMILES | composite z-score
COc1cc(CO)cc(I)c1O[C@H]1C=C(C(=O)NCCO)C[C@@H](N(C(=O)c2cc3ccccc3oc2=O)C2CCCCCC2)[C@@H]1O | -0.302
O=C1C2C=CC(C(O)C=Cc3ccc([N+](=O)[O-])cc3)N(n3cnnc3)C2C(=O)N1Cc1ccccc1 (centres undefined) | 0.832
COCCOC(=O)N1C(=O)[C@@]2(c3ccccc31)[C@H](C(=O)N1CCc3cc(OC)c(OC)cc3C1)[C@H]1C(=O)O[C@H](c3ccccc3)[C@H](c3ccccc3)N1[C@@H]2c1ccc(O)cc1 | 0.299
C#CCN(C/C=C/c1ccccc1)[C@H](CO)c1ccccc1 | -0.506
O=C1OCCC=C[C@H]2OC34C=CCN(c5ccc(Cl)cc5)C(=O)[C@H]3N(CCCO)C(=O)[C@@H]4C12 (some centres undefined) | 0.0093
CCCCC(O)C1C=CC2C(=O)N(C)C(=O)C2N1N1CCCCC1 (centres undefined) | 0.743
COc1cc2c(cc1OC)CN(C(=O)[C@H]1[C@@H]3C(=O)O[C@@H](c4ccccc4)[C@@H](c4ccccc4)N3[C@@H](c3ccccc3OCCO)[C@]13C(=O)Nc1ccc(C#CCCO)cc13)CC2 | -0.294
COCCCNC(=O)[C@@]1(Cc2ccccc2)N=C(c2ccc(OCCCO)cc2)O[C@H]1c1ccccc1CN=[N+]=[N-] | 1.32
CC(C)Cc1ccc(CN2CC[C@@H](N)C2)cc1 | -0.275
C[N+](C)(C)CCCC[C@@H]1NC(=O)[C@H]2C[C@@H](C(=O)NCCCCCCNC(=O)CS)[C@@H](c3ccc(O)cc3)N2C1=O | 0.782
COc1ccc(C#Cc2ccc3c(c2)[C@]2(C(=O)N3)[C@H](c3ccc(O)cc3)N3[C@H](c4ccccc4)[C@H](c4ccccc4)OC(=O)[C@H]3[C@@H]2C(=O)N2CCc3cc(OC)c(OC)cc3C2)cc1 | -0.208
[N-]=[N+]=Nc1ccccc1C[C@]1(C(=O)NCC(O)CO)N=C(c2ccc(OCCCO)cc2)O[C@H]1c1ccccc1 (some centres undefined) | 0.965
CC(C)(C)OC(=O)CC[C@]1(C(=O)NCCN2CCOCC2)COC(c2ccc(OCCCO)cc2)=N1 | 0.465
[N-]=[N+]=NCc1ccccc1C[C@@]1(C(=O)NCC(O)CO)N=C(c2ccc(OCCCO)cc2)O[C@@H]1c1ccccc1 (some centres undefined) | 1.22
CC(C)[Si](C#CCCCC#N)(Oc1ccccc1Br)C(C)C | -0.536
C=CCN1Cc2ccccc2[C@@H]2OC(c3ccc(OCCCO)cc3)=N[C@]2(CCS(=O)(=O)c2ccccc2)C1=O | 0.825
CCOC(=O)C1=C[C@@H](C(C)C)N(S(=O)(=O)c2ccc(C)cc2)[C@H]1c1ccccc1F | 0.603
[N-]=[N+]=NCc1ccccc1[C@@H]1OC(c2ccc(OCCCO)cc2)=N[C@]1(CCS(=O)(=O)c1ccccc1)C(N)=O | 1.01

SMILES | composite z-score
OCCCC1=CC(C2CC2)N(Cc2cccc(OC(F)(F)F)c2)CC1 (centres undefined) | -0.286
Cc1ccc([C@H]2C(C(=O)O)=CCN2S(=O)(=O)c2ccc(C)cc2)cc1 | 0.761
COc1ccc([Si](C)(C)[C@H]2[C@H](CCO)O[C@@]3(C(=O)N(Cc4ccccc4)c4ccc(N5CCCCC5=O)cc43)[C@@H]2C)cc1 | 0.104
CC#CC(=O)Oc1ccc(Br)cc1C=CC(=O)OCC | 0.481
COc1cc(OC)c(C(O)C2C=CC3C(=O)NC(=O)C3N2Nc2ccccn2)cc1Br (centres undefined) | 0.483
O=C1[C@H]2C=C(I)[C@H](C[C@@H]2OCCCCO)[C@@]12CO2 | 0.0634
C=C(CCCC)/C(=C/C[C@H](OC(C)=O)c1ccc(OCCO)cc1)c1cnc2ccccc2c1 | -0.0866
COc1ccc(CCNC(=O)[C@@]2(C)c3ccccc3C(=O)N(c3ccc(C)cn3)[C@H]2c2ccc(CO)cc2)cc1 | 0.156
C=CCC(OC(C)=O)[C@@H]1[C@@H](N(Cc2ccc(-c3cccc(C(F)(F)F)c3)o2)C(=O)Cc2ccc(OC)cc2)c2cc(OCCCO)ccc2N1C(=O)c1ccc2ccccc2c1 (some centres undefined) | 0.577
CN(C)CCCC[C@@H]1NC(=O)[C@H]2C[C@@H](C(=O)NCCCCCN)[C@@H](c3cccc(OCCO)c3)N2C1=O | 1.04
CC(=CC1CCCCC1)[C@@H](NC(=O)c1cccnc1)c1ccc(-c2ccccc2)cc1 | 0.849
C=C(CCCC)/C(=C/C[C@H](OC(C)=O)c1ccccc1OCCO)c1cnc2ccccc2c1 | -0.114
O=C1OCCC=C[C@H]2OC34C=CCN(CCN5CCOCC5)C(=O)[C@H]3N(CCCCCO)C(=O)[C@@H]4C12 (some centres undefined) | -0.111
COC(=O)[C@@]1(Cc2ccc(F)cc2)[C@H]2c3cc(C(=O)N(C)C)n(Cc4cc(C)n(C)n4)c3C[C@H]2CN1C(=O)c1ccccc1 | 1.19
CCOc1ccc(N2C(=O)CSC2c2cccc([N+](=O)[O-])c2)cc1 (centres undefined) | -0.0935
COc1cc(CO)cc(I)c1O[C@H]1C=C(C(=O)NCCO)C[C@@H](NC[C@@H]2CCCO2)[C@@H]1O | -0.204
CCCNC(=O)[C@@H]1c2ccccc2C(=O)N(Cc2ccccc2OC)[C@H]1c1ccc(CO)cc1 | 0.4
COCCOC(=O)N1C(=O)[C@@]2(c3cc(C#CCCO)ccc31)[C@H](c1ccc(O)cc1)N1[C@H](c3ccccc3)[C@H](c3ccccc3)OC(=O)[C@H]1[C@@H]2C(=O)N1CCN(c2ncccn2)CC1 | -0.0062
